MEP2 TOR yeast: yeast TOR pathway MEP2-GFP modulation | S. cerevisiae MEP2-GFP strain, flow cytometry GFP, 3 h; 100% = DMSO control level | GFP response vs DMSO, % at 10 µM | 330,000 compounds, 0.51% hits;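 active = GFP response versus DMSO above a set limit, roughly screen mean plus 3 SD, cut at about 180% in these data; inconclusive = fewer than 70 cells counted for a yeast strain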;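 note: median GFP fluorescence of the barcode-gated MEP2-GFP cells per well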
GASC-1 inh: human JMJD2C demethylase inhibition; Q9H3R0; GST-JMJD2C(1-420) H3K9me3 demethylation, DELFIA europium; inhibition, % at 2.35 µM; 330,000 compounds, 0.069% hits; AID 2099;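 active = more than half of a compound's replicate wells show inhibition beyond 50%, single wells judged on their own value; inconclusive = some, but no more than half, of replicates pass 50% inhibition; inactive = no replicate passes 50% inhibition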;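 note: signal counts dimethyl H3K9 product captured on neutravidin plate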
Target sequence (Q9H3R0 1-420 limits assumed): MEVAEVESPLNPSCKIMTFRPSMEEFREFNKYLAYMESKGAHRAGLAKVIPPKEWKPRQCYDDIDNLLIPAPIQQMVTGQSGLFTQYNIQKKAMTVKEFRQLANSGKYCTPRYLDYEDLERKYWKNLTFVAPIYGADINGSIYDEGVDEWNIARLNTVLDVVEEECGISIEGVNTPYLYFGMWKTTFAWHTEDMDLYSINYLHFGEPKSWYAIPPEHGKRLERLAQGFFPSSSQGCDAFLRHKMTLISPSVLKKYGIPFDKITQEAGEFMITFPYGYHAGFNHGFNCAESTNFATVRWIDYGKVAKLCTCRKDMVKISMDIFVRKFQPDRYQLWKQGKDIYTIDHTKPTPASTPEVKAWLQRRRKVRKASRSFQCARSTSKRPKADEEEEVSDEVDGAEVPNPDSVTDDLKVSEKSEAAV
CIT2 TOR yeast: alters CIT2-GFP fluorescence in TOR pathway yeast screen; S. cerevisiae CIT2-GFP strain, flow cytometry, 3 h; 100 means same as DMSO wells; GFP response vs DMSO, % at 10 µM; 320,000 compounds, 0.065% hits; AID 2029;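 active = GFP response relative to DMSO above a set limit, near the screen mean plus 3 SD, cut at about 150% in these data; inconclusive = Fewer than 70 cells measured for a yeast strain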;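 note: ratio of well median GFP fluorescence to mean of DMSO wells on the plate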
AGP1 TOR yeast: modulators of TOR pathway AGP1-GFP in S. cerevisiae; S. cerevisiae AGP1-GFP multiplex flow cytometry, 3 h; GFP as percent of DMSO wells; AID 2066; GFP response vs DMSO, % at 10 µM; 320,000 compounds, 0.02% hits;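 active = GFP response relative to DMSO above a set limit, near screen average plus 3 SD, cut at about 150% in these data; inconclusive = fewer than 70 cells counted for the yeast strain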;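 note: median GFP channel fluorescence of the gated AGP1 strain per well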
LAP4 TOR yeast: yeast TOR pathway LAP4-GFP modulation; 320,000 compounds, 0.34% hits; S. cerevisiae LAP4-GFP multiplex, flow cytometry GFP, 3 h; median GFP as percent of DMSO wells; GFP response vs DMSO, % at 10 µM;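 active = GFP response vs DMSO above a set limit, about the screen mean plus 3 SD, cut at about 150% in these data; inconclusive = under 70 cell events counted for the yeast strain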
RPL19A-GFP yeast: yeast TOR pathway RPL19A-GFP modulation | 330,000 compounds, 0.3% hits | percent response vs DMSO, % at 10 µM | S. cerevisiae RPL19A-GFP strain, flow cytometry, 3 h; active compounds read low | AID 2025;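 active = percent response vs DMSO below 50%; inconclusive = fewer than 70 events counted for the yeast strain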;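 note: median channel GFP fluorescence of the barcoded RPL19A-GFP strain; lower means less RPL19A-GFP as with rapamycin TOR inhibition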
Numbers stand for hits; [ ] = another dose, or the depositor's remark. Only some compounds are listed: those with a hit (about 0.97% of all), similar ones and a draw of the others.

`CC(C)NC(=O)c1onc(CSc2ccc(Cl)cc2)c1C(=O)NC(C)C` gave MEP2 TOR yeast inactive, GASC-1 inh inactive, CIT2 TOR yeast inactive, AGP1 TOR yeast inactive, LAP4 TOR yeast inactive and RPL19A-GFP yeast inactive.
O=c1oc(-c2cccc(Cl)c2)nc2c1cnn2-c1ccccc1 was read as MEP2 TOR yeast 207.6[may fluoresce violet], GASC-1 inh inactive, CIT2 TOR yeast inconclusive, AGP1 TOR yeast inactive, LAP4 TOR yeast inactive and RPL19A-GFP yeast inactive.
For CC(=O)Nc1cc(NC(C)=O)ncn1 the results were MEP2 TOR yeast inactive, GASC-1 inh inactive, CIT2 TOR yeast inactive, AGP1 TOR yeast inactive, LAP4 TOR yeast inactive and RPL19A-GFP yeast inactive.
Screening COc1ccc(NC(=S)NC(=O)c2ccccc2Cl)cc1 returned MEP2 TOR yeast 177[may fluoresce violet], GASC-1 inh inactive, CIT2 TOR yeast inconclusive, AGP1 TOR yeast inactive, LAP4 TOR yeast inactive and RPL19A-GFP yeast inactive.
`C=CCn1c(=N)c(C(=O)NCCCOC)cc2c(=O)n3cccc(C)c3nc21` gave MEP2 TOR yeast inactive, GASC-1 inh inactive, CIT2 TOR yeast inconclusive, LAP4 TOR yeast inactive and RPL19A-GFP yeast 34[may fluoresce violet].
`Cc1nc(SCC(=O)Nc2ccc3[nH]c(=O)[nH]c3c2)nc(C)c1C` gave MEP2 TOR yeast inactive, GASC-1 inh inactive, CIT2 TOR yeast inactive, AGP1 TOR yeast inactive, LAP4 TOR yeast inactive and RPL19A-GFP yeast inactive.
Screening CCCNC(=O)COC(=O)c1ccc(S(=O)(=O)N2CCCC2)cc1 returned MEP2 TOR yeast 264, GASC-1 inh inactive, CIT2 TOR yeast 193, AGP1 TOR yeast inactive, LAP4 TOR yeast 240 and RPL19A-GFP yeast inactive.
O=C(CN1C(=O)C2CC=CCC2C1=O)Nc1nnc(SCc2ccc(Cl)cc2)s1 (centres undefined) was read as MEP2 TOR yeast inconclusive, GASC-1 inh inactive, CIT2 TOR yeast inconclusive, LAP4 TOR yeast inactive and RPL19A-GFP yeast 15[may fluoresce violet].
CC1CCc2c(C(=O)NCc3cccnc3)csc2C1 (centres undefined) was read as MEP2 TOR yeast inactive, GASC-1 inh inactive, CIT2 TOR yeast 169, AGP1 TOR yeast inactive, LAP4 TOR yeast inactive and RPL19A-GFP yeast inactive.
Screening CCOC(=O)C1(CCOC)CCN(C(=O)c2ccc(CSC)o2)CC1 returned MEP2 TOR yeast inactive, GASC-1 inh inactive, CIT2 TOR yeast inactive, AGP1 TOR yeast inactive, LAP4 TOR yeast inactive and RPL19A-GFP yeast inactive.
COc1ccccc1OCC(=O)Nc1ccc(-c2nnc(-c3ccco3)o2)cc1 was read as MEP2 TOR yeast inactive, GASC-1 inh inactive, CIT2 TOR yeast inactive, AGP1 TOR yeast inactive, LAP4 TOR yeast inactive and RPL19A-GFP yeast inactive.
`CCOc1ccccc1C(C(=O)NC1CCCCC1)N(C(=O)c1csnn1)C1CC1` (centres undefined) gave MEP2 TOR yeast 368.5[may fluoresce violet], GASC-1 inh inactive, CIT2 TOR yeast inconclusive, AGP1 TOR yeast inconclusive, LAP4 TOR yeast inactive and RPL19A-GFP yeast 38.5[may fluoresce violet].
For O=C1OC(c2ccc(F)cc2)=C/C1=C\c1ccc(O)cc1 the results were MEP2 TOR yeast inactive, GASC-1 inh inactive, CIT2 TOR yeast inactive, AGP1 TOR yeast inactive, LAP4 TOR yeast inactive and RPL19A-GFP yeast inactive.
`OC(CNCc1ccccc1)(c1ccccc1)c1ccccc1` gave MEP2 TOR yeast 211[may fluoresce violet], GASC-1 inh inactive, CIT2 TOR yeast inconclusive, AGP1 TOR yeast inactive, LAP4 TOR yeast inactive and RPL19A-GFP yeast inactive.
Clc1ccc(SCc2cc(-c3ccccc3)on2)cc1 was read as MEP2 TOR yeast 218[may fluoresce violet], GASC-1 inh inactive, CIT2 TOR yeast inconclusive, AGP1 TOR yeast inconclusive, LAP4 TOR yeast inactive and RPL19A-GFP yeast inactive.
Cc1ccc(NC(=O)c2cc(-c3ccc4c(c3)OCO4)on2)cc1C was read as MEP2 TOR yeast inactive, GASC-1 inh inactive, CIT2 TOR yeast inactive, AGP1 TOR yeast inactive, LAP4 TOR yeast inactive and RPL19A-GFP yeast inactive.
For CCN(CC)C(=O)Cn1nc(-c2ccc(Cl)cc2)c2ccccc2c1=O the results were MEP2 TOR yeast inactive, GASC-1 inh inactive, CIT2 TOR yeast inactive, AGP1 TOR yeast inactive, LAP4 TOR yeast inactive and RPL19A-GFP yeast inactive.
For CC1(C)CC(=O)C([N+](=O)[O-])=C(NCCCC(=O)O)C1 the results were MEP2 TOR yeast 709.0[may fluoresce violet], GASC-1 inh inactive, CIT2 TOR yeast inconclusive, AGP1 TOR yeast inconclusive, LAP4 TOR yeast inactive and RPL19A-GFP yeast 26.2[may fluoresce violet].
CN(CCCNC(=O)c1ccccc1F)CCCNC(=O)c1ccccc1F was read as MEP2 TOR yeast inactive, GASC-1 inh inactive, CIT2 TOR yeast inactive, AGP1 TOR yeast inactive, LAP4 TOR yeast inactive and RPL19A-GFP yeast inactive.
For O=C(NC1CCCc2ccccc21)c1ccc(Br)cc1 (centres undefined) the results were MEP2 TOR yeast inactive, GASC-1 inh 58, CIT2 TOR yeast inactive, AGP1 TOR yeast inactive, LAP4 TOR yeast inactive and RPL19A-GFP yeast inactive.
For CCCOC(=O)c1ccc(NC(=O)COC)cc1 the results were MEP2 TOR yeast 188[may fluoresce violet], GASC-1 inh inactive, CIT2 TOR yeast inconclusive, AGP1 TOR yeast inactive, LAP4 TOR yeast inactive and RPL19A-GFP yeast inactive.
`CC(=O)c1cc(C#N)c(SCc2ccccc2)nc1C` gave MEP2 TOR yeast 184[may fluoresce violet], GASC-1 inh inactive, CIT2 TOR yeast inconclusive, LAP4 TOR yeast inactive and RPL19A-GFP yeast inactive.
O=C(c1cccc(COc2ccc(Cl)cc2Cl)c1)N1CCN(c2ccccn2)CC1 was read as MEP2 TOR yeast inactive, GASC-1 inh inactive, CIT2 TOR yeast inactive, AGP1 TOR yeast inactive, LAP4 TOR yeast 161.7 and RPL19A-GFP yeast inactive.
For COCc1cc(C)n(CC(=O)Nc2ccc3c(c2)OCO3)c(=O)c1C#N the results were MEP2 TOR yeast inactive, GASC-1 inh inactive, CIT2 TOR yeast inactive, AGP1 TOR yeast inactive, LAP4 TOR yeast inactive and RPL19A-GFP yeast inactive.
For CCCS(=O)(=O)N1CCC(C(=O)c2cccc(C(F)(F)F)c2)CC1 the results were MEP2 TOR yeast 186, GASC-1 inh inactive, CIT2 TOR yeast inactive, AGP1 TOR yeast inactive, LAP4 TOR yeast 156 and RPL19A-GFP yeast inactive.
Screening O=C(/C=C/c1ccccc1)C1=C(O)C(=O)N(CCO)C1c1cccc([N+](=O)[O-])c1 (centres undefined) returned MEP2 TOR yeast 639.5, GASC-1 inh inactive, CIT2 TOR yeast inactive, AGP1 TOR yeast inactive, LAP4 TOR yeast inactive and RPL19A-GFP yeast inactive.
`Oc1ccccc1C1CC(c2cccs2)=NC(c2cccc(Br)c2)N1` (centres undefined) gave MEP2 TOR yeast inactive, GASC-1 inh inactive, CIT2 TOR yeast inactive, AGP1 TOR yeast inactive, LAP4 TOR yeast inactive and RPL19A-GFP yeast inactive.
For O=C(CN(C(=O)c1csnn1)c1ccc(Cl)cc1)NCCc1ccccc1 the results were MEP2 TOR yeast inactive, GASC-1 inh inactive, CIT2 TOR yeast inactive, AGP1 TOR yeast inactive, LAP4 TOR yeast inactive and RPL19A-GFP yeast inactive.
